Reference: PubChem BioAssay AID687001 (Broad Institute, 2013)
Measured potencies and affinities stand elsewhere. The source made the active and inactive calls.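 How the source made its calls: active means signal-lowering compounds whose fitted half-maximal concentration is at or below twice the top tested dose in every run; inconclusive means runs disagree, flat 30 to 70% inhibition, or poor curve fit; inactive means the rest.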

Molecular target: Protein S100-A4 (Homo sapiens) (UniProt P26447)
Assay: human S100A4 peptide interaction inhibition curves – biochemical, fluorescence polarization, cherry-picked hits, dose response (AID 687001);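 further: 0% = DMSO neutral control wells and -100% = TFP positive control wells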
Details: FP, S100A4/TAMRA-myosin IIA peptide binding; series mostly up to 11 µM; activity change, negative = inhibition: at the top concentration

Sequence of Protein S100-A4 (Homo sapiens) (P26447 whole entry, looked up): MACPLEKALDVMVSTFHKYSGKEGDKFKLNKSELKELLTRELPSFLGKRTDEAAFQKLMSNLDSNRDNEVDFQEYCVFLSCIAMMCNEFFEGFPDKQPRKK

Activity change, negative = inhibition, inactive:
CC1CC(C)CN(CCCNC(=O)c2cc3c(s2)-c2ccccc2OC3)C1 (stereo not given) -2.12%, O=C(/C=C/c1ccccc1)Nc1cc(S(=O)(=O)N2CCOCC2)ccc1N1CCOCC1 3.07%, CC(OC(=O)/C=C/c1cccs1)C(=O)NC1CCCCC1C (stereo not given) -1.61%, COc1ccc(OC)c(NC(=O)CSc2nnc(CNC(=O)c3cc(OC)c(OC)c(OC)c3)o2)c1 -5.15%, CC(OC(=O)CSCC(=O)Nc1ccc(Cl)cc1)C(=O)N(C)Cc1ccccc1 (stereo not given) -2.64%, O=C(Nc1ccccc1F)N1CC(=O)N2[C@H](CO)[C@@H](c3ccc(-c4ccccc4)cc3)[C@H]2C1 3.36%, C[C@H]1CN([C@@H](C)CO)C(=O)c2cc(NC(=O)CCC(F)(F)F)ccc2O[C@@H]1CN(C)S(=O)(=O)c1cn(C)cn1 0.537% [at 10 µM], COc1ccccc1CN1CCNC(=O)C1CC(=O)NCCCN1CCOCC1 (stereo not given) -11.5%, O=C(CN(Cc1ccco1)C(=O)c1cccc(F)c1)Nc1ccccc1C(F)(F)F -0.501%, CSCCC(NC(=O)c1ccccc1Cl)C(=O)NCC(c1cccs1)N(C)C (stereo not given) -5.64%, COCCCNC(=O)C[C@@H]1C[C@@]2(C(=O)OC)CCCCC=C2N(Cc2ccc3c(c2)OCO3)C1=O -2.69%, O=C(NCc1cc([N+](=O)[O-])ccc1O)c1cccnc1Sc1ccccc1 0.274%, Cc1ccc(S(=O)(=O)N(C)C[C@H]2Oc3ccc(NC(=O)Nc4ccccc4)cc3C(=O)N([C@@H](C)CO)C[C@H]2C)cc1 7.16%, O=S(=O)(NCC(c1ccc2c(c1)OCO2)N1CCN(c2ccccc2)CC1)c1ccccc1 (stereo not given) 1.36%, COc1cccc(NC(=O)CC2Oc3ccccc3NC2=O)c1 (stereo not given) -1.91%
